Among the data in PubChem BioAssay (NCATS) are Potency values, retold here.

Records with an inconclusive call do not appear. Entries that show only a call come without a potency. Active and inactive are the calls of the source. Calls follow the shape of the dose curve; as a rule, active = well fitted cell-killing curve with a large enough effect; inconclusive = small, poorly fitted or top-dose-only effect, or effect the other way; inactive = no such curve, though single readings can be large or run the other way. Peptide text beside a SMILES is read from it.
Potency is read from the fitted curve at half-maximal effect.

This test in a line: Quantitative High-Throughput drug screen in 47 multiple myeloma cell lines against the NCATS MIPE library collection: LP1_DSMZ cell viability assay (AID 1918982). Also: nearly all actives have a fitted effect of over 35% in size. Conditions: LP1 myeloma viability, CellTiter-Glo ATP luminescence, 48 h; series mostly up to 45.8 µM. From the text: PI: Beverly A. Mock Ph.D.
Laboratory of Cancer Biology and Genetics,
Center for Cancer Research, National Cancer Institute,
National Institute of Health, Bethesda, Maryland
Drug resistance and disease progression are common in multiple myeloma (MM) patients, underscoring the need for new therapeutic combinations. […] We hypothesized that effective combinations would reduce MYC expression and enhance p16 activity. […] These preclinical data identify potentially useful drug combinations for evaluation in drug-resistant MM and reveal potential mechanisms of combined drug sensitivity.
Described herein is the primary MIPE qHTS used to cherrypick compounds. Validated compounds were then further tested for potential synergistic activiy.
[1] Peat TJ, Gaikwad SM, Dubois W, Gyabaah-Kessie N, Zhang S, Gorjifard S, Phyo Z, Andres M, Hughitt VK, Simpson RM, Miller MA, Girvin AT, Taylor A, Williams D, D'Antonio N, Zhang Y, Rajagopalan A, Flietner E, Wilson K, Zhang X, Shinn P, Klumpp-Thomas C, McKnight C, Itkin Z, Chen L, Kazandijian D, Zhang J, Michalowski AM, Simmons JK, Keats J, Thomas CJ, Mock BA. Drug combinations identified by high-throughput screening promote cell cycle transition and upregulate Smad pathways in myeloma. Cancer Lett. 2023 Aug 1;568:216284. doi: 10.1016/j.canlet.2023.216284. Epub 2023 Jun 24. PMID: 37356470; PMCID: PMC10408729.
SEQUENCE No. (e.g., 1, 2, 3, etc.); […] (e.g., Cells, Incubation, Reagent, etc.); VALUE and DESCRIPTION.
1; Cells; 5 uL; white, solid bottom 1536-well Greiner assay plate.
2; Compounds; 23 nL; Kalypsis pin tool (Wako USA) equipped with a 1536-well pin head to transfer to the assay plates.
3; Incubation; 48 hours; 37C incubation.
4; Reagent;5uL; CellTiter Glo (Promega).
5; Detector; 425V; Luminescence; Viewlux PerkinElmer.
NOTES (numbers refer to Sequence numbers above)
1. The cell-based screening methods employed in this study were like those previously published. Briefly, the corresponding myeloma cell lines were screened in 1,536-well plates with 500 cells, 5-uL per well for inhibition of cell viability (assessed by measuring ATP levels with CellTiterGlo).
2. NCATS MIPE 4.0 library of approved and investigational drugs were added using the Kalypsis pin tool. Wells treated with DMSO only for 100% viability and media only for 0% viability were used as controls.
3. The assay plates were covered and incubated for 48 hours in a 37C, 5% CO2 incubator with controlled humidity.
4. After 48 hours, CellTilter-GloTM luminescent substrate mix (Promega) reagent was added to the assay plate and plates we incubated for 5 min at room temperature.
5. Signal was measured as median relative luminescence units on a ViewLux (PerkinElmer) multiplate reader.
[1] Heske CM, Davis MI, Baumgart JT, Wilson K, Gormally MV, Chen L, Zhang X, Ceribelli M, Duveau DY, Guha R, Ferrer M, Arnaldez FI, Ji J, Tran HL, Zhang Y, Mendoza A, Helman LJ, Thomas CJ. Matrix Screen Identifies Synergistic Combination of PARP Inhibitors and Nicotinamide Phosphoribosyltransferase (NAMPT) Inhibitors in Ewing Sarcoma. Clin Cancer Res. 2017 Dec 1;23(23):7301-7311. doi: 10.1158/1078-0432.CCR-17-1121. Epub 2017 Sep 12. PMID: 28899971; PMCID: PMC6636827.
With `CCC1=C(C)CN(C(=O)NCCc2ccc(S(=O)(=O)NC(=O)NC3CCC(C)CC3)cc2)C1=O` (stereo not given), the Potency entry is “inactive”. The same measure for `CN(C)CCc1c[nH]c2ccc(Cn3cncn3)cc12`: “inactive”.

With `O=C(O)c1cc(=O)c2c(OCC(O)COc3cccc4oc(C(=O)O)cc(=O)c34)cccc2o1`, the Potency result is “inactive”. With `CCN(CC)C(=S)SSC(=S)N(CC)CC` the figure was 0.0209 µM (active); with `CC(C)c1nc(CN(C)C(=O)N[C@H](C(=O)N[C@@H](Cc2ccccc2)C[C@H](O)[C@H](Cc2ccccc2)NC(=O)OCc2cncs2)C(C)C)cs1`, 16.6 µM (active); with `CN1C(C(=O)Nc2ccccn2)=C(O)c2sccc2S1(=O)=O`, “inactive”.

Take `CC(=O)O[C@H]1C(=O)[C@@]2(C)C([C@H](OC(=O)c3ccccc3)[C@]3(O)C[C@H](OC(=O)[C@H](O)[C@@H](NC(=O)c4ccccc4)c4ccccc4)C(C)=C1C3(C)C)[C@]1(OC(C)=O)CO[C@@H]1C[C@@H]2O` (stereo not given in full): the Potency entry was “inactive”.

For `CCC[C@@H]1C[C@@H](C(=O)N[C@@H]([C@H]2O[C@H](SC)[C@H](O)[C@@H](O)[C@H]2O)[C@@H](C)O)N(C)C1`, the Potency entry was “inactive”.

With `S=c1nc[nH]c2nc[nH]c12`, the Potency is 10.5 µM (active).

For the compound `O=C(OC1C[C@H]2CC[C@@H](C1)[N+]21CCCC1)C(O)(c1ccccc1)c1ccccc1` (stereo not given in full), the Potency result is “inactive”. Regarding `C[C@@H](c1ncncc1F)[C@](O)(Cn1cncn1)c1ccc(F)cc1F`, the Potency entry is “inactive”. With `O=c1cc(N2CCOCC2)oc2c(-c3ccccc3)cccc12` the figure was 11.8 µM (active); with `CC(C)[N+]1(C)[C@@H]2CC[C@H]1CC(OC(=O)C(CO)c1ccccc1)C2` (stereo not given in full), “inactive”. With `Cc1cc(=O)oc2cc(O)ccc12` the entry was “inactive”; with `Nc1nc(OCc2ccccc2)c2[nH]cnc2n1`, “inactive”. The same measure for `Clc1ccc(C(Cn2ccnc2)OCc2ccc(Sc3ccccc3)cc2)c(Cl)c1` (stereo not given): 23.5 µM (active).

As for `CC(C)(S)[C@@H](N)C(=O)O`, the Potency entry was “inactive”. The same measure for `CCCS(=O)c1ccc2nc(NC(=O)OC)[nH]c2c1` (stereo not given): 16.6 µM (active). With `O=C(CS(=O)Cc1ccco1)NCC=CCOc1cc(CN2CCCCC2)ccn1` (stereo not given) the entry was “inactive”; with `CCN(CC)CCOc1ccc(Cc2ccccc2)cc1`, 14.8 µM (active). In the case of `CN(C)c1ccc2nc3ccc(=[N+](C)C)cc-3sc2c1`, the Potency is 4.69 µM (active).

For the compound `C[C@H](Cc1ccc(O)c(O)c1)[C@@H](C)Cc1ccc(O)c(O)c1`, the Potency is 18.7 µM (active).

For `CC(C)[C@H](N)C(=O)OCCOCn1cnc2c(=O)[nH]c(N)nc21`, the Potency entry was “inactive”. For the compound `CC1=C(C(=O)O)N2C(=O)[C@@H](NC(=O)[C@H](N)C3=CCC=CC3)[C@H]2SC1`, the Potency result was “inactive”.

In the case of `O=C(NCCO[N+](=O)[O-])c1cccnc1`, the Potency result is “inactive”. On to `O=Nc1c(-c2c(O)[nH]c3cc(Br)ccc23)[nH]c2ccccc12`, for which the Potency was 13.2 µM (active). The same measure for `O=C(NC(Cc1cc(=O)[nH]c2ccccc12)C(=O)O)c1ccc(Cl)cc1` (stereo not given): “inactive”.

For the compound `CCc1nc(N)nc(N)c1-c1ccc(Cl)cc1`, the Potency was 8.33 µM (active). The same measure for `Nc1ccc(S(N)(=O)=O)cc1`: “inactive”; for `Nc1cc(C(Cl)=C(Cl)Cl)c(S(N)(=O)=O)cc1S(N)(=O)=O`: “inactive”; for `Cc1cc2c(s1)Nc1ccccc1N=C2N1CCN(C)CC1`: “inactive”.

Consider `NNc1nncc2ccccc12`, for which the Potency result was “inactive”. With `CC1Cc2ccccc2N1NC(=O)c1ccc(Cl)c(S(N)(=O)=O)c1` (stereo not given) the entry was “inactive”; with `CN(c1nccc(=O)[nH]1)C1CCN(c2nc3ccccc3n2Cc2ccc(F)cc2)CC1`, “inactive”. For the compound `c1ccc2[nH]c(-c3cscn3)nc2c1`, the Potency entry is “inactive”. With `COC(=O)[C@H](Cc1ccccc1)NC(=O)[C@@H](N)CC(=O)O` (H-Asp-Phe-OMe), the Potency entry is “inactive”. The same measure for `Clc1ccc2c(N3CCN(CCCN4CCN(c5ccnc6cc(Cl)ccc56)CC4)CC3)ccnc2c1`: “inactive”.

As for `O=C(O)c1cccnc1Nc1cccc(C(F)(F)F)c1`, the Potency result is “inactive”. The same measure for `CNC[C@H](O)c1ccc(O)c(O)c1`: 30.3 µM (active); for `C=CCc1cc(OC)c(O)c(C(=O)NCCO)c1`: “inactive”.
